Compound activity: PubChem, The Scripps Research Institute Molecular Screening Center
Rows were chosen to be rich in hits. Some 4.5% of all compounds tested hit in one or more screens of this group.
ssDAF-12 act: S. stercoralis DAF-12 activation, primary screen | HEK293 ssDAF-12/GRIP1 lit1-tk-luc reporter, luminescence; % of 3 µM dafachronic acid response | activation, % at 6.8 µM | 370,000 tested, 1% active;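 active = activation above the mean over all tested compounds plus 3 SD, cut at about 0.9% in these data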;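 also: 0% = DMSO-only wells and 100% = 3 µM delta7-dafachronic acid wells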
DAX1 inh-1: inhibitors of DAX1 repression of SF-1 activated StAR promoter; HEK293T StAR-luciferase reporter, SF-1/DAX-1 repression relief; inhibition, % at 6.8 µM; 370,000 tested, 1.1% active;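 active = inhibition above the mean over all tested compounds plus 3 SD, cut at about 3.6% in these data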;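 also: 0% = DAX-1 cells with DMSO and 100% = cells lacking DAX-1 with DMSO; higher inhibition means more luminescence from relief of DAX-1 repression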
FXN GAA850 act: frataxin GAA850 promoter activation | HEK293 lucGAA850 FXN promoter luciferase reporter, 24 h; percent of 10 µM SAHA response | 360,000 tested, 0.56% active | activation, % at 6 µM;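 active = activation above the average of all compounds screened plus 3 SD, cutoff fixed separately per campaign, cut at about 7.5% in these data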;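 also: 0% = DMSO wells and 100% = 10 µM SAHA wells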
hcDAF-12 act: activators of H. contortus DAF-12 nuclear receptor | activation, % at 6.8 µM | HEK293 hcDAF-12 lit1-tk-luc reporter, luminescence; 0% DMSO, 100% Δ7-dafachronic acid | AID 652067 | 370,000 tested, 1.4% active;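 active = activation above the mean of all tested compounds plus 3 SD, cut at about 5.5% in these data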;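 also: 100% = response to 3 µM Δ7-dafachronic acid high control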
hgDAF12 agonist: activates the H. glycines DAF-12 receptor ligand-binding domain. HEK293 GAL4-hgDAF12 UAS-luciferase reporter, agonist luminescence; normalized to butyrate control. activation, % at 6.8 µM. 370,000 tested, 1.8% active. AID 687014;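 active = activation above a cutoff set at the mean of all screened compounds plus 3 SD, cut at about 10% in these data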;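 also: 0% = DMSO wells and 100% = sodium butyrate wells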
DAX1 inh-2: inhibits human nuclear receptor DAX1 | P51843 | HEK293 Gal4-DAX1 luciferase reporter, luminescence | inhibition, % at 6.75 µM | 340,000 tested, 0.99% active;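 active = inhibition above the mean over all tested compounds plus 3 SD, cut at about 4.2% in these data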;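 also: 0% = DAX1-transfected cells with DMSO and 100% = empty-vector control cells with DMSO; inhibition shows as a rise in luminescence from relieved DAX1 repression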
Target sequence (P51843 207-470 limits assumed): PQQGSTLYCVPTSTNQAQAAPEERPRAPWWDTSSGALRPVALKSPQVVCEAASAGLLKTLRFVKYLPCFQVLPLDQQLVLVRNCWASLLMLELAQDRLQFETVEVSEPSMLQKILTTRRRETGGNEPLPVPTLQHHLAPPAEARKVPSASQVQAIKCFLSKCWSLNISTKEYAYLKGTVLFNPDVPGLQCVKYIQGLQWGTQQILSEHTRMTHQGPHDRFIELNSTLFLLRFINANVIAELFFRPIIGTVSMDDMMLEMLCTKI
Active calls of the source: *.

Screening NS(=O)(=O)c1ccc(CNC(=O)/C=C/c2ccccc2[N+](=O)[O-])cc1 returned ssDAF-12 act -1, DAX1 inh-1 -1, FXN GAA850 act 3, hcDAF-12 act 3, hgDAF12 agonist -4 and DAX1 inh-2 4.4*.
Screening Brc1cccc(C2Nc3cccc4cccc(c34)N2)c1 returned ssDAF-12 act 0, DAX1 inh-1 0, FXN GAA850 act 0, hcDAF-12 act 2, hgDAF12 agonist 2 and DAX1 inh-2 5.2*.
Screening Cn1c(/N=C/c2c(O)ccc3ccccc23)nc2ccccc21 returned ssDAF-12 act 1.3*, DAX1 inh-1 -1, FXN GAA850 act -3, hcDAF-12 act 0, hgDAF12 agonist -3 and DAX1 inh-2 0.
Screening O=C(CSc1nncs1)NC(=O)Nc1ccc2c(c1)OCCO2 returned ssDAF-12 act -1, DAX1 inh-1 2, FXN GAA850 act 7, hcDAF-12 act 2, hgDAF12 agonist 12* and DAX1 inh-2 3.
For CCOC(=O)C1=CNS(=O)(=O)NC1c1ccc2ccccc2c1 (stereo unspecified) the results were ssDAF-12 act 0, DAX1 inh-1 0, FXN GAA850 act 1, hcDAF-12 act 4, hgDAF12 agonist 3 and DAX1 inh-2 1.
`COC(=O)[C@@H]1N=C(c2ccc(OC)cc2)O[C@]12C(=O)N(Cc1cn(Cc3ccccc3)nn1)c1cccc(Cl)c12` gave ssDAF-12 act -1, DAX1 inh-1 -1, hcDAF-12 act -3 and hgDAF12 agonist 2.
`O=C(C1=C(O)C(=O)N(CC2CCCO2)C1c1ccccc1[N+](=O)[O-])c1ccco1` (stereo unspecified) gave ssDAF-12 act 1.2*, DAX1 inh-1 0, FXN GAA850 act 3, hcDAF-12 act 5, hgDAF12 agonist 1 and DAX1 inh-2 1.
Screening CCNC(=O)C(=O)Nc1ccc([N+](=O)[O-])cc1 returned ssDAF-12 act 0, DAX1 inh-1 0, FXN GAA850 act 2, hcDAF-12 act -2, hgDAF12 agonist -1 and DAX1 inh-2 4.7*.
Screening O=C(O)c1cccc(Cn2c(Cl)c(/C=N/NC(=O)c3ccc(O)cc3)sc2=O)c1 returned ssDAF-12 act -1, DAX1 inh-1 0, FXN GAA850 act 0, hcDAF-12 act 0, hgDAF12 agonist -4 and DAX1 inh-2 4.6*.
Screening Fc1ccc(N2C(=S)SC(=Nc3ccccc3)C2=Nc2ccccc2)cc1 returned ssDAF-12 act -1, DAX1 inh-1 1, FXN GAA850 act 2, hcDAF-12 act 4, hgDAF12 agonist 7 and DAX1 inh-2 2.
`c1nc(Nc2ccc(N3CCOCC3)cc2)c2ccsc2n1` gave ssDAF-12 act 0, DAX1 inh-1 1, FXN GAA850 act 4, hcDAF-12 act 0, hgDAF12 agonist 5 and DAX1 inh-2 2.
`COCCCN1C(=O)[C@H](CC(=O)N2CCOCC2)[C@]2(C(=O)OC)CCCCC=C12` gave ssDAF-12 act -1, DAX1 inh-1 0, hcDAF-12 act 0 and hgDAF12 agonist -2.
Screening CN(C)c1ccc(NC(=O)c2ccc3nsnc3c2)cc1 returned ssDAF-12 act 0, DAX1 inh-1 3, FXN GAA850 act 3, hcDAF-12 act 2, hgDAF12 agonist 11* and DAX1 inh-2 1.
Screening O[C@H](COc1ccc(Cl)cc1)CN1CCC(C(O)(c2ccccc2)c2ccccc2)CC1 returned ssDAF-12 act -1, DAX1 inh-1 0, hcDAF-12 act 1 and hgDAF12 agonist 0.
Screening COc1cccc(-c2nc(-c3ccccn3)no2)c1 returned ssDAF-12 act -1, DAX1 inh-1 -1, hcDAF-12 act 2 and hgDAF12 agonist -4.
For COC(=O)c1cc(NC(=O)/C=C/c2ccccc2)ccc1O the results were ssDAF-12 act -1, DAX1 inh-1 1, hcDAF-12 act 1 and hgDAF12 agonist 11*.
`Cc1cc(C)cc(NC(=O)OC2CC3CC2[C@H]2CCCCN2[C@H]3Cc2ccccc2)c1` (stereo partly specified) gave ssDAF-12 act 0, DAX1 inh-1 0, hcDAF-12 act 0 and hgDAF12 agonist 2.
COc1ccc(-c2nnc(SCC(=O)Nc3cc(C)on3)n2N)cc1OC was read as ssDAF-12 act 0, DAX1 inh-1 0, FXN GAA850 act 2, hcDAF-12 act -2, hgDAF12 agonist 0 and DAX1 inh-2 0.
CC(=O)Nc1cc(C)c2nc(NC(C)=O)sc2c1 was read as ssDAF-12 act -1, DAX1 inh-1 1, FXN GAA850 act 3, hcDAF-12 act 0, hgDAF12 agonist 1 and DAX1 inh-2 8.3*.
Screening CCCNc1c(N)n(-c2ccccc2)c(=O)[nH]c1=O returned ssDAF-12 act -2, DAX1 inh-1 1, FXN GAA850 act 2, hcDAF-12 act -1, hgDAF12 agonist 0 and DAX1 inh-2 6.1*.
For Cc1nc2ccc(C(=O)Nc3ccc(N(C)C)cc3)cc2s1 the results were ssDAF-12 act -2, DAX1 inh-1 0, FXN GAA850 act 2, hcDAF-12 act -4, hgDAF12 agonist -6 and DAX1 inh-2 -3.
`CCN1CCN(C(=O)C2=CC(c3ccc(C)cc3)=NS(=O)(=O)N2C)CC1` gave ssDAF-12 act -1, DAX1 inh-1 -2, FXN GAA850 act 0, hcDAF-12 act 0, hgDAF12 agonist 1 and DAX1 inh-2 4.5*.
`C[C@H]1[C@@H](OC(=O)NCc2ccccc2)CC[C@@]23CCCN2C(=O)CCC[C@@H]13` gave ssDAF-12 act -1, hcDAF-12 act -1 and hgDAF12 agonist -4.
Screening COc1cccc(C(=O)NNC(=O)c2ccccc2)c1 returned ssDAF-12 act 1.4*, DAX1 inh-1 0, FXN GAA850 act 3, hcDAF-12 act 5, hgDAF12 agonist 6 and DAX1 inh-2 2.
O=C(NC(=O)c1ccccc1O)c1ccc2c(c1)CCO2 was read as ssDAF-12 act 1.0*, DAX1 inh-1 2, FXN GAA850 act 3, hcDAF-12 act 4, hgDAF12 agonist 12* and DAX1 inh-2 -2.
Screening O=C(CSc1nnc(-c2ccccn2)o1)Nc1ccccc1Cl returned ssDAF-12 act 0, DAX1 inh-1 2, FXN GAA850 act 5, hcDAF-12 act 2, hgDAF12 agonist 11* and DAX1 inh-2 0.
Screening CCn1c2ccc(F)cc2c2nc3ccccc3nc21 returned ssDAF-12 act -1, DAX1 inh-1 0, FXN GAA850 act 7, hcDAF-12 act 1, hgDAF12 agonist 2 and DAX1 inh-2 0.
Screening COc1ccccc1C(=O)Nc1cccc(SC)c1 returned ssDAF-12 act 0, DAX1 inh-1 -1, FXN GAA850 act 2, hcDAF-12 act 3, hgDAF12 agonist 9 and DAX1 inh-2 3.
